This passage reports composite z-score and z-score results from PubChem BioAssay.

Calls of active or inactive are those of the source. Unless noted, the rule behind the calls is not given here.

Assay [1] has as its system XIP peptide (Xip251-270) binding. Description: XIP fragment 251-270 binding compounds – biochemical, small-molecule microarray, fluorescence 635/667 nm, 0.1 µg/mL protein, primary screen (AID 1182). As to conditions: fluorescent protein binding, 635 nm, higher = more signal, called active from +8 up or from −8 down.
The subject of another assay is XIP peptide (Xip251-270). Kind of assay: compounds binding XIP fragment 251-270 – biochemical, small-molecule microarray, fluorescence 635/667 nm, 0.5 µg/mL protein, primary screen (AID 1183). Conditions: fluorescence 635 nm, higher = more signal.
A short description of assay [2]: blood-stage malaria parasite viability loss – strain 3D7, DAPI fluorescence, 100 nL, primary screen (AID 1184).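 Note: parasites grown inside human red blood cells in medium with human serum.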 Conditions: P. falciparum 3D7 growth, 3 d, higher = more signal.
The target of assay [3] is Homeobox protein Hox-A13 (Mus musculus) (UniProt Q62424). Description: disruptors of Hoxa13 oligonucleotide interaction – biochemical, fluorescence polarization, labeled oligonucleotide, primary screen (AID 1185). As to conditions: Hoxa13:DNA binding, 15 min, higher = more signal, called active from +8 up or from −8 down. In general terms: Polarisation of emitted light reports the rotation of a fluorescent probe.
Homeobox protein Hox-A13 (Mus musculus), sequence (Q62424 whole entry, looked up): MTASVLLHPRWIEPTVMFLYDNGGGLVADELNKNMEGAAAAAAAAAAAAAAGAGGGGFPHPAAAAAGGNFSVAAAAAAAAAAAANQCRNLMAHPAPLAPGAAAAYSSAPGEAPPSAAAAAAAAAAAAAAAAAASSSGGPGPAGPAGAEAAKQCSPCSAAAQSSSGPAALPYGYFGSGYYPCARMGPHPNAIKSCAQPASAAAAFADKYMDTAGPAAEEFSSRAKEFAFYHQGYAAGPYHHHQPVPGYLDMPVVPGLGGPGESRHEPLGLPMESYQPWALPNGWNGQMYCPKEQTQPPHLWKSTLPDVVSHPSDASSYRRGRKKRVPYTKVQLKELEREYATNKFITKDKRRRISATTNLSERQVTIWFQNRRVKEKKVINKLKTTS

Assay [4] is described as follows: blockers of DNA damage checkpoint Chk1 activation – imaging, HeLa, hydroxyurea, phospho-Chk1 antibody, percent positive cells, primary screen (AID 1186). As to conditions: hydroxyurea-induced phospho-Chk1 immunofluorescence imaging, higher = more signal.
Assay [5] can be described thus: blockers of DNA damage checkpoint Chk1 activation – imaging, HeLa, hydroxyurea, phospho-Chk1 nuclear intensity, primary screen (AID 1187). As to conditions: hydroxyurea-induced phospho-Chk1 immunofluorescence imaging, higher = more signal.

Take `CCCCC(=C=CC[C@@H](O)c1cccc(OCCO)c1)C[C@@H](O)COCc1ccccc1`: the composite z-score in assay [1] was -0.0344 (inactive); in the assay with XIP peptide (Xip251-270), 0.713. Also, the z-score in assay [2] was -1.1; in assay [3] it was -4.82 (inactive); in assay [4], -0.255 (inactive); in assay [5] it was 0.827 (inactive).

On to `CCCC=C(CCC)[C@@H](NC(=O)c1ccccc1)c1ccc(C(=O)OC)cc1`, for which the results for the composite z-score (in assay [1]; in the assay on XIP peptide (Xip251-270)) were -0.0026 (inactive) and 0.222, respectively. Moreover, the z-score is -0.891 in assay [2], -0.72 (inactive) in assay [3], 0.473 (inactive) in assay [4] and 0.204 (inactive) in assay [5].

`[N-]=[N+]=NCc1ccccc1C[C@]1(C(=O)N2CCOCC2)N=C(c2ccc(OCCCO)cc2)O[C@H]1c1ccccc1CN=[N+]=[N-]`: the composite z-score was 0.158 (inactive) in assay [1] and 0.733 in the assay with XIP peptide (Xip251-270). For the same compound, the z-score is -2.28 in assay [2], 0.116 (inactive) in assay [3], -0.597 (inactive) in assay [4] and -0.736 (inactive) in assay [5].

Consider `C=CCC(OC(C)=O)[C@@H]1[C@@H](N(Cc2ccc(-c3ccccc3)cc2)C(=O)c2ccc(-c3ccccc3)cc2)c2cc(OCCCO)ccc2N1C(=O)c1ccc2ccccc2n1` (stereo not given in full), for which the composite z-score was -0.649 (inactive) in assay [1] and 0.119 in the assay with XIP peptide (Xip251-270). The z-score is -0.273 in assay [2], -0.983 (inactive) in assay [3], 0.0922 (inactive) in assay [4] and 0.352 (inactive) in assay [5].

As for `C=CC[C@]1(C(=O)N(C)C)COC(c2ccc(OCCCO)cc2)=N1`, the figures for the composite z-score (in assay [1]; with XIP peptide (Xip251-270)) were 0.113 (inactive) and 0.907, respectively. Also, the z-score in assay [2] is -1.7; in assay [3], -2.35 (inactive); in assay [4], -0.491 (inactive); in assay [5], -0.146 (inactive).

On to `Cc1ccc(S[C@]2(C(=O)NCCCN(C)C)CC(=O)N(Cc3ccccc3Cl)[C@@H]2c2ccc(CO)cc2I)cc1`, for which the composite z-score is 0.0919 (inactive) in assay [1] and 0.856 in the assay on XIP peptide (Xip251-270). Also, the z-score is -0.344 in assay [2], -1.48 (inactive) in assay [3], -0.0214 (inactive) in assay [4] and 0.0301 (inactive) in assay [5].

Regarding `C=CCOC(=O)[C@@H]1[C@H]2C(=O)O[C@H](c3ccccc3)[C@H](c3ccccc3)N2[C@H](c2ccc(OCCOC(=O)[C@H]3C[C@H]4C(=O)NCC(=O)N4[C@H]3c3ccc(O)cc3)cc2)[C@@]12C(=O)Nc1ccc(I)cc12`, the results for the composite z-score (in assay [1]; with XIP peptide (Xip251-270)) were 1.34 (inactive) and 0.868, respectively. Moreover, the z-score in assay [2] is -1.69; in assay [3] it was 1.52 (inactive); in assay [4], -0.804 (inactive); in assay [5], -0.762 (inactive).

As to `CC1(C)OC[C@@]23C=C(Br)[C@@H](C[C@H]12)[C@@]1(CO1)C3=O`, the composite z-score in assay [1] was -0.319 (inactive); in the assay on XIP peptide (Xip251-270), 0.0841. Moreover, the z-score is 1.96 in assay [2], 0.26 (inactive) in assay [3], -0.54 (inactive) in assay [4] and -0.682 (inactive) in assay [5].

In the case of `COc1ccc([Si](C)(C)[C@H]2[C@H](CCn3cc([C@H](O)c4ccccc4)nn3)O[C@@]3(C(=O)N(c4ccccc4)c4ccccc43)[C@@H]2C)cc1`, the composite z-score is -0.292 (inactive) in assay [1] and 0.505 in the assay on XIP peptide (Xip251-270). For the same compound, the z-score in assay [2] was -1.18; in assay [3], -3.4 (inactive); in assay [4], -0.282 (inactive); in assay [5] it was -0.513 (inactive).

For the compound `CCOC(=O)C1=CC[C@@H](c2ccccc2)N(S(=O)(=O)C[Si](C)(C)C)[C@H]1c1ccccc1`, the composite z-score in assay [1] was 0.127 (inactive); with XIP peptide (Xip251-270), 0.704. The z-score in assay [2] is -1.86; in assay [3], -1.35 (inactive); in assay [4], 0.587 (inactive); in assay [5], 0.496 (inactive).

In the case of `COc1cccc(OC)c1C(=O)O[C@H]1[C@@H]2OC(=O)[C@H](Cc3cccc(Br)c3)C/C=C/C[C@@H](Cc3cccc(Br)c3)C(=O)O[C@H]2[C@@H](OC)O[C@@H]1CO`, the values for the composite z-score (in assay [1]; in the assay on XIP peptide (Xip251-270)) were 1.02 (inactive) and -0.213, respectively. Besides, the z-score was -0.545 in assay [2], -4.16 (inactive) in assay [3], 0.0558 (inactive) in assay [4] and 0.0783 (inactive) in assay [5].

`O=C(NCCO)C1=C[C@H](Oc2ccccc2I)[C@@H](O)[C@H](NCc2ccc(F)cc2)C1`: the composite z-score in assay [1] is 0.234 (inactive); in the assay on XIP peptide (Xip251-270), -0.875. The z-score in assay [2] was -1.61; in assay [3] it was -6.81 (inactive); in assay [4], 0.079 (inactive); in assay [5], -0.34 (inactive).

In the case of `CN(C)C(=O)[C@]1(Cc2ccccc2)N=C(c2ccc(OCCCO)cc2)O[C@@H]1c1ccccc1`, the composite z-score in assay [1] was 0.895 (inactive); with XIP peptide (Xip251-270), 0.851. The z-score was -2.38 in assay [2], -6.32 (inactive) in assay [3], -0.752 (inactive) in assay [4] and -0.755 (inactive) in assay [5].

On to `COC(=O)c1c(CC[C@@H](CO)NC(=O)N[C@@H](Cc2ccccc2)Cn2cc(-c3cncn3C)nn2)oc(C(C)=O)c1C(=O)OC`, for which the composite z-score in assay [1] is 0.606 (inactive); in the assay with XIP peptide (Xip251-270), 0.851. Besides, the z-score is -2.06 in assay [2], -4.35 (inactive) in assay [3], -0.331 (inactive) in assay [4] and -0.0353 (inactive) in assay [5].

With `C=C(C(=O)CC[C@@H](OC(C)=O)c1cccc(OCCO)c1)C(C)C`, the composite z-score was 0.723 (inactive) in assay [1] and 0.436 with XIP peptide (Xip251-270). Moreover, the z-score is -1.01 in assay [2], -4.41 (inactive) in assay [3], -0.0088 (inactive) in assay [4] and 0.158 (inactive) in assay [5].
